Results reported in ChEMBL document CHEMBL4513216, “Probing the Open Global Health Chemical Diversity Library for Multistage-Active Starting Points for Next-Generation Antimalarials” (ACS Infect Dis, 2020).
Hit rate of the full screen: of about 69,000 compounds, about 8,600 (12%) showed an effect of 50% or more. Only a selection was taken, and strong results are over-represented in it overall.

These molecules were tested on Plasmodium berghei (assay: Screen against P. berghei liver stage (PbLuc), transformed with Luciferase, at 10uM). Conditions: tested at 10 uM.
Assay type: functional, HepG2

Question: With `Fc1ccccc1CNc1ccnc(C2CCNCC2)c1` as the molecule, how does the INHIBITION read?
Answer: 26.7%

Question: `Cc1ccoc1C(=O)N1C[C@@H](OCC2CC2)[C@H]2OCCC[C@H]21` was tested. Which INHIBITION did it give?
Answer: 55.2%

Question: Which INHIBITION does the source give for `Cc1ccc(NCc2cccc3cn[nH]c23)cc1OC1CCOC1` (centres undefined) here?
Answer: -16.8%

Question: With `c1cnn(CC2CCCN2Cc2nc(C3CC3)no2)c1` (centres undefined) as the molecule, how does the INHIBITION read?
Answer: 11.4%

Question: `Cc1ccc([C@H]2CN(CCO)C[C@@H]2NC(=O)CN2CCCCC2=O)o1` was tested. Which INHIBITION did it give?
Answer: 4.93%

Question: `Cc1occc1C(=O)N1CCO[C@H]2[C@H](OCc3cccnc3)CC[C@@H]21` was tested. Which INHIBITION did it give?
Answer: 34.4%

Question: For `CC(C)N1CCN(C(=O)c2[nH]nnc2Nc2ccccc2F)CC1`, which INHIBITION is on record?
Answer: 4.35%

Question: Which INHIBITION does the source give for `Cc1n[nH]c(CCC(=O)N2CCOC(Cc3ccccc3)C2)c1C` (centres undefined) here?
Answer: 7.19%

Question: How did the INHIBITION turn out when `CCS(=O)(=O)CCN1CCCC1c1noc(C)n1` (centres undefined) was run?
Answer: 16.8%

Question: How did the INHIBITION turn out when `CCCc1noc(C2CC(=O)N(Cc3ccccc3)C2)n1` (centres undefined) was run?
Answer: 11.1%

Question: For `CCc1nc(C2CCCN2Cc2cc(=O)n(C)c(=O)n2C)no1` (centres undefined), which INHIBITION is on record?
Answer: -27.9%

Question: `c1ccc(CNc2ncc(CN3CC[C@@H]4CC[C@H](C3)N4)cn2)cc1` was tested. Which INHIBITION did it give?
Answer: 30.3%

Question: `Cc1nnc(C(C)N(C)Cc2c(C)nn(-c3ccccc3C)c2C)o1` (centres undefined) was tested. Which INHIBITION did it give?
Answer: 59.2%

Question: For `CCOc1ncnc2c1CCN(Cc1csc(C)n1)CC2`, which INHIBITION is on record?
Answer: 1.94%

Question: How did the INHIBITION turn out when `Cc1ccc(C(=O)N2CCC3(CC2)CCN(Cc2ccccn2)C3=O)o1` was run?
Answer: 52.2%

Question: How did the INHIBITION turn out when `Cc1cnn(CC2CCCN2C(=O)c2ccc3[nH]c(=O)[nH]c3c2)c1` (centres undefined) was run?
Answer: 17.5%

Question: `CN(CCCO)c1nc(-c2ccc(C(N)=O)cc2)nc2c1CCNC2` was tested. Which INHIBITION did it give?
Answer: -3.3%

Question: How did the INHIBITION turn out when `CN(C)C(=O)N1CCOCC2(CCN(c3ccccn3)C2)C1` (centres undefined) was run?
Answer: -3.1%

Question: How did the INHIBITION turn out when `CCOCc1ncn2c1CN(S(=O)(=O)c1ccc(C)cc1)CC2` was run?
Answer: -51.9%

Question: With `Cn1cnnc1SCC(=O)NC1CC(=O)N(CCc2ccccc2)C1` (centres undefined) as the molecule, how does the INHIBITION read?
Answer: -6.18%

Question: `CC(C)CNC(=O)C1=NOC2(CCN(Cc3ccoc3)C2)C1` (centres undefined) was tested. Which INHIBITION did it give?
Answer: -4.26%

Question: How did the INHIBITION turn out when `CCOCC(=O)N1CC[C@@H]2O[C@@H](C)C[C@H]2C1` was run?
Answer: 43.9%

Question: `CNc1cncc(C2CCN(C(=O)c3coc(C)n3)CC2)n1` was tested. Which INHIBITION did it give?
Answer: 58%

Question: For `Cc1nc(C)c(C(=O)N2CCc3cc(F)ccc3C2C)o1` (centres undefined), which INHIBITION is on record?
Answer: 52.6%

Question: With `CCc1noc(CN2CCN(Cc3cccs3)CC2)n1` as the molecule, how does the INHIBITION read?
Answer: 3.73%

Question: How did the INHIBITION turn out when `CC(=O)N1CCC(c2ncc3c(n2)CCN(C(=O)c2ccccc2)C3)C1` (centres undefined) was run?
Answer: 1.5%

Question: Which INHIBITION does the source give for `COc1cc2[nH]c(C(=O)O)cc2c(OC)c1C` here?
Answer: -13.1%

Question: With `COc1cc(NC(=O)c2ccc(C)c(F)c2)c(C(=O)N(C)C)cc1OC` as the molecule, how does the INHIBITION read?
Answer: 14%

Question: For `Cc1nnc(N2CCN(C(=O)NC3CC3)CC2)c(C(N)=O)c1C`, which INHIBITION is on record?
Answer: 56.5%

Question: How did the INHIBITION turn out when `O=C(NCc1ccc(Br)c(F)c1)Nc1cn[nH]c1` was run?
Answer: 4.97%

Question: How did the INHIBITION turn out when `COCCN1CCc2cc(C(=O)NC(C)C)c(NCC3CC3)nc2CC1` was run?
Answer: 70.8%

Question: How did the INHIBITION turn out when `Cc1noc(C)c1CNC(=O)N(C1CC1)C(C)c1ccco1` (centres undefined) was run?
Answer: 79.1%

Question: `N#CCCCS(=O)(=O)NC1(c2ccc(F)cc2)CC1` was tested. Which INHIBITION did it give?
Answer: 26.4%

Question: For `CC(C)(C)C(=O)NCCc1cc2nc(-c3ccncc3)ccn2n1`, which INHIBITION is on record?
Answer: 24.44%

Question: How did the INHIBITION turn out when `CSC(C)(C)CNC(=O)NCc1cccc(-n2ccnc2)c1` was run?
Answer: 17.2%

Question: Which INHIBITION does the source give for `Cn1nc(CN2CCCCC2)c2c1CN(C(=O)Nc1cccc(F)c1)C2` here?
Answer: 79.6%

Question: Which INHIBITION does the source give for `Cc1ncc(C)c(N2CCCC(CO)(Cc3cccc(Cl)c3)C2)n1` (centres undefined) here?
Answer: 86.8%

Question: How did the INHIBITION turn out when `CC(=O)NCC(=O)N1CCn2cc(CN3CCN(C)CC3)nc2C1` was run?
Answer: 43.5%

Question: `CN(C)S(=O)(=O)CCCN1CCCC1c1noc(C2CC2)n1` (centres undefined) was tested. Which INHIBITION did it give?
Answer: -15.5%

Question: For `CC(CNC(=O)c1cnccn1)Oc1cccc(Br)c1` (centres undefined), which INHIBITION is on record?
Answer: 10%

Question: How did the INHIBITION turn out when `CN1CCN(CCc2ncnn2-c2ccc3c(c2)OCO3)CC1` was run?
Answer: 89.9%

Question: Which INHIBITION does the source give for `CCn1ccnc1CN1CCC(N(Cc2ncc(C)o2)C(C)=O)C1` (centres undefined) here?
Answer: 48.2%

Question: How did the INHIBITION turn out when `CN(Cc1ccsc1)C(=O)c1cccc(S(=O)(=O)NCC2CCCO2)c1` (centres undefined) was run?
Answer: 23.4%

Question: Which INHIBITION does the source give for `CN1C[C@H](COCC2CC2)[C@H]2CCN(Cc3ccco3)CC[C@H]2C1=O` here?
Answer: 33.4%

Question: With `c1cnc(N2CCO[C@H]3CN(CC4CCC4)C[C@H]32)cn1` as the molecule, how does the INHIBITION read?
Answer: 62%

Question: How did the INHIBITION turn out when `Cc1[nH]ncc1C(=O)NCC1CCC2(CC1)OCCO2` was run?
Answer: 32%

Question: For `NCCNS(=O)(=O)Cc1ccc(Br)cc1`, which INHIBITION is on record?
Answer: 16.9%

Question: Which INHIBITION does the source give for `c1cnc(N2CCCC3(CCN(Cc4ccsc4)C3)C2)nc1` (centres undefined) here?
Answer: 53.2%

Question: How did the INHIBITION turn out when `Cc1n[nH]c(C)c1C1COCCN1c1ncnc2sccc12` (centres undefined) was run?
Answer: 71.4%

Question: `CNC(=O)[C@@]12CCO[C@@H]1CCN(S(=O)(=O)c1cc(C)cc(C)c1)C2` was tested. Which INHIBITION did it give?
Answer: 54.4%

Question: With `CN(CCN1CCOCC1)C(=O)CCc1cccc(Cl)c1` as the molecule, how does the INHIBITION read?
Answer: -3.16%

Question: With `CCn1cnnc1CNC(=O)N1CCN(c2ccc(OC)cc2)CC1` as the molecule, how does the INHIBITION read?
Answer: 36.1%

Question: `CN(Cc1cccnc1)CC1CC12CCN(Cc1nccs1)CC2` (centres undefined) was tested. Which INHIBITION did it give?
Answer: 45.8%

Question: Which INHIBITION does the source give for `COC[C@]1(O)CCN(Cc2cnc(N3CCOCC3)nc2)CC1(C)C` here?
Answer: 32.3%

Question: With `O=C(CCc1ccccn1)NC1CCN(c2cccc(Cl)c2)C1` (centres undefined) as the molecule, how does the INHIBITION read?
Answer: 46.4%

Question: How did the INHIBITION turn out when `CN(Cc1ccccc1)C1COC2(CCN(Cc3nccs3)CC2)C1` (centres undefined) was run?
Answer: 37%

Question: `O=C(CC1COCCN1)N1CCC2(CCc3ccccc32)CC1` (centres undefined) was tested. Which INHIBITION did it give?
Answer: -60.2%

Question: With `Cc1occc1C(=O)N1C[C@@H](OCc2cccnc2)[C@H]2OCCC[C@@H]21` as the molecule, how does the INHIBITION read?
Answer: -63.1%

Question: For `COC(=O)c1cccc(C2CNCCN2C(C)=O)c1` (centres undefined), which INHIBITION is on record?
Answer: 24.99%

Question: Which INHIBITION does the source give for `Cc1ccsc1C(=O)N1CCc2ncc(CN3CCCC3)n2CC1` here?
Answer: 8.6%

Question: How did the INHIBITION turn out when `Cc1cc(F)c2c(c1)CCCN2S(=O)(=O)c1ncn(C)c1Cl` was run?
Answer: 33.7%

Question: For `Clc1snnc1CN1CCCC1Cn1cccn1` (centres undefined), which INHIBITION is on record?
Answer: -36.1%

Question: Which INHIBITION does the source give for `COc1cccc(CC2(C(=O)O)CCN(c3nccs3)CC2)c1` here?
Answer: 22.3%

Question: With `CCCc1nnc(N2CCN(C3CCCC3)CC2)o1` as the molecule, how does the INHIBITION read?
Answer: 26.5%

Question: How did the INHIBITION turn out when `Cc1ccc(C)c(-n2nnnc2SCN2CCCCC2=O)c1` was run?
Answer: 13.7%

Question: For `O=C(c1cscn1)N1CCc2[nH]nc(Nc3ccccc3)c2C1`, which INHIBITION is on record?
Answer: -15.625%

Question: Which INHIBITION does the source give for `CSc1nsc(NC(=O)N2CCc3ccccc3C2)n1` here?
Answer: 16.5%

Question: With `COCCn1cncc1-c1nc2c([nH]1)CC(C)(C)CNC2=O` as the molecule, how does the INHIBITION read?
Answer: -27.6%

Question: How did the INHIBITION turn out when `COCC(=O)N1CCC2(CCC2NC(=O)c2ccn(C)c2)CC1` (centres undefined) was run?
Answer: 41.6%
